From PubChem BioAssay (EPA / NIEHS)
More than one record can exist for a structure, and the calls need not agree. Active and inactive are the calls of the source. The calls were made as follows: active = hit-call score of the fitted dose curve at least 0.9, where 1 is the maximum; inactive = score below 0.9.

These compounds were tested against Retinoic acid receptor alpha (Homo sapiens) (UniProt P10276) (assay: ATG_DR5_RAR_CIS: Attagene CIS-FACTORIAL HepG2 Assay for human Retinoic Acid Receptor Alpha (RARE), DR5 submotif (AID 2282934;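 as to AC50: reporter responds to endogenous RAR alpha beta and gamma in HepG2 not RARA alone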)). Conditions: HepG2 Attagene cis-factorial RARE DR5 reporter, mRNA; actives raise or lower the signal.
Retinoic acid receptor alpha (Homo sapiens), sequence (P10276 whole entry, looked up): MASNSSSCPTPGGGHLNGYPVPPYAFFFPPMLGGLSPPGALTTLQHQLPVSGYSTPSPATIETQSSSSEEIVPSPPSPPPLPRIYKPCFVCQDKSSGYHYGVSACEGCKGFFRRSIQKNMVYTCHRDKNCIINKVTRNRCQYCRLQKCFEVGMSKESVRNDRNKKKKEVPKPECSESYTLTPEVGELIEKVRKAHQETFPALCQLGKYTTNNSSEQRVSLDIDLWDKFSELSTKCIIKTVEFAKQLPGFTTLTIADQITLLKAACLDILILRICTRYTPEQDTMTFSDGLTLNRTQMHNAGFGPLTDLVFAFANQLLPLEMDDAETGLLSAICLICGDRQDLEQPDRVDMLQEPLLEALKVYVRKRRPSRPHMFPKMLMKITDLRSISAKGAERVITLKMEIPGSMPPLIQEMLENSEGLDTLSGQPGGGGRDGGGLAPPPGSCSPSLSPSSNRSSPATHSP
In short: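 Read-out: DR5-driven reporter transcript measured by RT-PCR, 6-FAM primer extension, HpaI digest and capillary electrophoresis. Human HepG2 liver cells carry transiently transfected cis-element reporter constructs; dosing lasts 24 h. Gain or loss of signal fitted against DMSO baseline.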
`C[Si](C)(C)C(F)(F)C(F)(F)C(F)(F)F` was tested, and the outcome was “inactive”. In the case of `FC(F)C(F)(F)COCC1CO1` (stereo unspecified), the outcome is reported as “inactive”. In the case of `Cc1cccc(O)c1C`, the outcome is reported as “inactive”. `Cc1nc(-c2ccccn2)ncc1C(=O)Nn1cc(C)c2cc(F)ccc21` was tested, and the outcome was “inactive”. `O=S(=O)(O)CCC(F)(F)C(F)(F)C(F)(F)C(F)(F)C(F)(F)C(F)(F)F` was tested, and the outcome was “inactive”. `O=C1CN(N=Cc2ccc([N+](=O)[O-])o2)C(=O)N1` was tested, and the outcome was “inactive”. With `FC(F)(F)COC(OCC(F)(F)F)OCC(F)(F)F` the outcome was “inactive”. `FC(F)(F)C(F)(F)C(F)(F)C(F)(F)C(F)(F)C(F)(F)I` was tested, and the AC50 was 103 µM (active) and the outcome was “inactive”. For `O=C(O)CO`, the outcome was “inactive”. In the case of `O=C(Cl)C(F)(F)C(F)(F)C(F)(F)C(=O)Cl`, the outcome is reported as “inactive”. With `OCc1c[nH]c2ccccc12` the outcome was “inactive”. In the case of `S=P(N1CC1)(N1CC1)N1CC1`, the outcome is reported as “inactive”. For `CCCCC(CC)C(=O)OCCOCCOCCOC(=O)C(CC)CCCC` (stereo unspecified), the outcome was “inactive”. In the case of `CC(C)c1nnc2ccc(-c3ocnc3-c3cc(F)ccc3F)cn12`, the outcome is reported as “inactive”. For `CCCCCCCC1CCC(=O)O1` (stereo unspecified), the outcome was “inactive”. `NCC(F)(F)C(F)(F)C(F)(F)C(F)(F)F` was tested, and the outcome was “inactive”. With `OC(O)(C(F)C(O)(O)C(F)(F)F)C(F)(F)F` the outcome was “inactive”. `FC(F)=C(F)C(F)(F)C(F)(F)C(F)(F)C(F)(F)C(F)(F)C(F)(F)F` was tested, and the outcome was “inactive”. With `O=C(N[C@H](CO)[C@H](O)c1ccc([N+](=O)[O-])cc1)C(Cl)Cl` the outcome was “inactive”. With `OCCC(F)(F)C(F)(F)C(F)(F)C(F)(F)F` the outcome was “inactive”.
